A short description of the assay: small molecules boosting NK-mediated OVCAR3 lysis – imaging, primary NK cells, calcein-AM imaging, primary screen (AID 1508625).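 Further: compound given to NK cells 16 h before adding targets at 1.5 to 1 ratio.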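 On z-score: more negative robust z means stronger NK killing of tumor cells.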 Conditions: OVCAR3 lysis by primary NK cells, at 5 µM; z-score: measured here: robust Z-score, single-point normalisation.

Take `COc1ccccc1CN1CCN(C2CCN(Cc3ccccc3)CC2)CC1`: the corrected activity, negative = more killing was 0.136% and the z-score is 0.0605.
For the compound `CCOc1ccc(Br)cc1S(=O)(=O)N1CCN(c2ccc(C)cc2C)CC1`, the corrected activity, negative = more killing was -1.21% and the z-score is -0.676.
On the same counts, the results for `Cc1c(NC(=O)COc2ccc(Oc3ccccc3)cc2)c(=O)n(-c2ccccc2)n1C` are 1.22% and 0.434.
For `CCc1ccc(NC(=O)CCNC(=O)Cn2cnc3ccccc3c2=O)cc1`, the corrected activity, negative = more killing is 0.879% and the z-score was 0.279.
`CCOC(=O)c1ccc(NC(=O)C2CCN(C(=O)c3cccs3)CC2)cc1`: the corrected activity, negative = more killing is -6.67% and the z-score was -2.48.
On the same counts, the results for `CCN(c1ccccc1C(=O)O)S(=O)(=O)c1cccc2nsnc12` are -4.09% and -1.22.
Consider `COc1ccc(OC)c(CN2CCN(Cc3ccccc3[N+](=O)[O-])CC2)c1`, for which the corrected activity, negative = more killing is -3.74% and the z-score was -1.67.
For `CCOC(=O)C1=C(N)OC2=C(C(=O)CC(C)(C)C2)C1c1ccccc1[N+](=O)[O-]` (centres undefined) the same measures were -1.89% and -0.587.
On to `COc1cc(C(=S)N2CCCCC2)ccc1OC(=O)c1ccc(C)cc1`, for which the corrected activity, negative = more killing is -4.49% and the z-score is -1.39.
For `CCN1C(=O)c2cccc3c(NC(=O)C45CC6CC(CC(C6)C4)C5)ccc1c23` the same measures were -12.5% and -2.63.
As to `NC(=O)c1ccccc1NC(=O)c1ccc(-c2cccc(Cl)c2)o1`, the corrected activity, negative = more killing was -6.51% and the z-score was -1.94.
As for `O=C1C(=O)N(Cc2cccnc2)C(c2ccccc2)C1=C(O)c1ccc(F)cc1` (centres undefined), the corrected activity, negative = more killing was -1.93% and the z-score was -0.837.
Regarding `O=C(NN=Cc1ccccc1Cl)C(=O)Nc1cccc(C(F)(F)F)c1`, the corrected activity, negative = more killing was -2.13% and the z-score was -0.904.
On the same counts, the results for `Cc1cc([N+](=O)[O-])ccc1N=Cc1ccc(Br)s1` are -2.22% and -0.944.
As for `Clc1ccc(CSc2ncnc3c2oc2ccccc23)cc1`, the corrected activity, negative = more killing is -4.09% and the z-score is -1.16.
Take `COC(=O)c1ccc(COC(=O)c2ccccc2Cl)cc1`: the corrected activity, negative = more killing is -2.71% and the z-score is -1.51.
For `CCOc1cc(C2Nc3ccccc3NC3=C2C(=O)CC(C)(C)C3)ccc1OC(C)=O` (centres undefined) the same measures were 0.693% and 0.309.
On the same counts, the results for `COc1cc2c(cc1NC(=O)C(C)c1ccc([N+](=O)[O-])cc1)oc1ccccc12` (centres undefined) are -2.25% and -1.25.
With `Cc1ccc2cccnc2c1[N+](=O)[O-]`, the corrected activity, negative = more killing was -3.53% and the z-score was -0.744.
Consider `CCOc1ccc(NC(=O)C2c3ccccc3Oc3ccccc32)c([N+](=O)[O-])c1`, for which the corrected activity, negative = more killing was -0.899% and the z-score is -0.37.
On the same counts, the results for `COc1cc(C(=S)N2CCCCC2)cc(OC)c1OC(=O)c1cccc2ccccc12` are -9.1% and -3.43.
For `CCCC12CN3CC(C)(CN(C1)C31C(=O)Nc3ccc(Br)cc31)C2=O` (centres undefined) the same measures were -2.13% and -0.876.
For `COc1cccc(-c2nnc(-c3ccc([N+](=O)[O-])cc3)o2)c1` the same measures were 1.18% and 0.417.
With `COc1cc(C(=O)N2N=C(C3CC3)CC2(O)C(F)(F)F)cc(OC)c1OC` (centres undefined), the corrected activity, negative = more killing is -3.44% and the z-score is -1.41.
For `N#Cc1c(NC(=O)c2ccc(Cl)c(S(=O)(=O)N3CCOCC3)c2)sc2c1CCCC2`, the corrected activity, negative = more killing is -5.49% and the z-score was -1.95.
For `CN(C(=O)Cn1ncc2c(=O)oc3ccccc3c21)c1ccc(Br)cc1` the same measures were -6.99% and -1.72.
`Cc1cc(C)c(CSc2nnc(C)s2)c(C)c1`: the corrected activity, negative = more killing is -5.76% and the z-score is -1.78.
On the same counts, the results for `CCOc1cccc(-c2cc(C(=O)O)c3ccccc3n2)c1` are -4.28% and -1.76.
With `CCOC(=O)C1=C(N)OC2=C(C(=O)CC(C)(C)C2)C1c1ccc(O)cc1` (centres undefined), the corrected activity, negative = more killing was -4.12% and the z-score is -1.28.
On the same counts, the results for `Cc1c(C(=O)OC(C)C)sc(NC(=O)c2cc3ccccc3c(=O)o2)c1C(=O)OC(C)C` are -4.01% and -1.65.
On the same counts, the results for `Cc1c(C(=O)NCCc2ccccc2)oc2ccc(S(=O)(=O)N3CCCC3)cc12` are -4.9% and -1.22.
On to `CC1(C)CC(=O)C(CCC(=O)c2ccccc2)C(C)(C)N1` (centres undefined), for which the corrected activity, negative = more killing was -2.46% and the z-score is -0.733.
On the same counts, the results for `Cc1ccc(-c2cc(C(F)(F)F)n3ncc(C(=O)N4CCC(C)CC4)c3n2)cc1` are -5.63% and -1.79.
For `CCCCNC(=O)c1c[nH]c2ccc(S(=O)(=O)Nc3cccc(SC)c3)cc2c1=O` the same measures were -1.92% and -0.471.
On the same counts, the results for `CCCCC(=O)NC(=S)Nc1ccc(Cl)c(C(=O)O)c1` are -4.41% and -1.64.
Consider `COc1ccc2nc3oc(C(=O)NCCc4ccc(Cl)cc4)cc3cc2c1`, for which the corrected activity, negative = more killing was -5.81% and the z-score is -1.43.
On the same counts, the results for `CC1C2CCCN2CCN1Cc1cccc(Oc2ccccc2)c1` (centres undefined) are -1.23% and -0.537.
On the same counts, the results for `Cc1ccc(NC(=O)CSc2nnc(N3C(=O)c4ccccc4C3=O)s2)c(C)c1` are -5.41% and -1.68.
For `COc1ccc(S(=O)(=O)N2CCN(C(=O)COc3ccc4ccccc4c3)CC2)cc1`, the corrected activity, negative = more killing was -2.15% and the z-score is -0.961.
`Cc1nc2ccccc2n1Cc1cccc2ccccc12`: the corrected activity, negative = more killing was -3.88% and the z-score is -2.01.
On the same counts, the results for `Cc1ccc(S(=O)(=O)n2cnc3ccccc32)cc1C` are -9% and -2.79.
For `Cc1ccc2c(C)nc(SCc3ccc(Cl)cc3)nc2c1` the same measures were -2.17% and -0.674.

The values are drawn from PubChem BioAssay AID1508625 (Wald Lab, School of Medicine, Case Western Reserve …, 2021).
